Assay results reported in PubChem BioAssay (NCATS).
Records with an inconclusive call do not appear. A call without a number means that no potency is given here. Calls of active or inactive are those of the source. The call rests on the fitted dose curve; in most records, active means well fitted cell-killing curve with a large enough effect; inconclusive means small, poorly fitted or top-dose-only effect; inactive means no such curve, though single readings can be large or run the other way.

Test: Quantitative High-Throughput drug screen in 47 multiple myeloma cell lines against the NCATS MIPE library collection: JIM3_ECACC cell viability assay (AID 1918963; further: nearly all actives have a fitted effect of over 35% in size)
Settings: JIM3 myeloma viability, CellTiter-Glo ATP, 48 h; series mostly up to 45.8 µM
Description: PI: Beverly A. Mock Ph.D.
Laboratory of Cancer Biology and Genetics,
Center for Cancer Research, National Cancer Institute,
National Institute of Health, Bethesda, Maryland
Drug resistance and disease progression are common in multiple myeloma (MM) patients, underscoring the need for new therapeutic combinations. […] We hypothesized that effective combinations would reduce MYC expression and enhance p16 activity. […] These preclinical data identify potentially useful drug combinations for evaluation in drug-resistant MM and reveal potential mechanisms of combined drug sensitivity.
Described herein is the primary MIPE qHTS used to cherrypick compounds. Validated compounds were then further tested for potential synergistic activiy.
[1] Peat TJ, Gaikwad SM, Dubois W, Gyabaah-Kessie N, Zhang S, Gorjifard S, Phyo Z, Andres M, Hughitt VK, Simpson RM, Miller MA, Girvin AT, Taylor A, Williams D, D'Antonio N, Zhang Y, Rajagopalan A, Flietner E, Wilson K, Zhang X, Shinn P, Klumpp-Thomas C, McKnight C, Itkin Z, Chen L, Kazandijian D, Zhang J, Michalowski AM, Simmons JK, Keats J, Thomas CJ, Mock BA. Drug combinations identified by high-throughput screening promote cell cycle transition and upregulate Smad pathways in myeloma. Cancer Lett. 2023 Aug 1;568:216284. doi: 10.1016/j.canlet.2023.216284. Epub 2023 Jun 24. PMID: 37356470; PMCID: PMC10408729.
SEQUENCE No. (e.g., 1, 2, 3, etc.); […] (e.g., Cells, Incubation, Reagent, etc.); VALUE and DESCRIPTION.
1; Cells; 5 uL; white, solid bottom 1536-well Greiner assay plate.
2; Compounds; 23 nL; Kalypsis pin tool (Wako USA) equipped with a 1536-well pin head to transfer to the assay plates.
3; Incubation; 48 hours; 37C incubation.
4; Reagent;5uL; CellTiter Glo (Promega).
5; Detector; 425V; Luminescence; Viewlux PerkinElmer.
NOTES (numbers refer to Sequence numbers above)
1. The cell-based screening methods employed in this study were like those previously published. Briefly, the corresponding myeloma cell lines were screened in 1,536-well plates with 500 cells, 5-uL per well for inhibition of cell viability (assessed by measuring ATP levels with CellTiterGlo).
2. NCATS MIPE 4.0 library of approved and investigational drugs were added using the Kalypsis pin tool. Wells treated with DMSO only for 100% viability and media only wells for 0% viability were used as controls.
3. The assay plates were covered and incubated for 48 hours in a 37C, 5% CO2 incubator with controlled humidity.
4. After 48 hours, CellTilter-GloTM luminescent substrate mix (Promega) reagent was added to the assay plate and plates we incubated for 5 min at room temperature.
5. Signal was measured as median relative luminescence units on a ViewLux (PerkinElmer) multiplate reader.
[1] Heske CM, Davis MI, Baumgart JT, Wilson K, Gormally MV, Chen L, Zhang X, Ceribelli M, Duveau DY, Guha R, Ferrer M, Arnaldez FI, Ji J, Tran HL, Zhang Y, Mendoza A, Helman LJ, Thomas CJ. Matrix Screen Identifies Synergistic Combination of PARP Inhibitors and Nicotinamide Phosphoribosyltransferase (NAMPT) Inhibitors in Ewing Sarcoma. Clin Cancer Res. 2017 Dec 1;23(23):7301-7311. doi: 10.1158/1078-0432.CCR-17-1121. Epub 2017 Sep 12. PMID: 28899971; PMCID: PMC6636827.
Potency means the concentration at half of the fitted maximal effect.

Structure (SMILES) | Potency
CC[N+](CC)(CC)CCOc1cccc(OCC[N+](CC)(CC)CC)c1OCC[N+](CC)(CC)CC | inactive
CCOC(=O)Nc1ccc(NCc2ccc(F)cc2)nc1N | inactive
COc1ccccc1OCC(O)CN1CCN(CC(=O)Nc2c(C)cccc2C)CC1 (stereo not given) | inactive
O=c1[nH]cc(F)c(=O)[nH]1 | 20.9 µM (active)
Cc1cnc(C(=O)NCCc2ccc(S(=O)(=O)NC(=O)NC3CCCCC3)cc2)cn1 | 18.7 µM (active)
CCc1cccc2c3c([nH]c12)C(CC)(CC(=O)O)OCC3 (stereo not given) | inactive
CN(C)C(=O)C(CCN1CCC(O)(c2ccc(Cl)cc2)CC1)(c1ccccc1)c1ccccc1 | 20.9 µM (active)
CCN1CCCC1CNC(=O)c1cc(S(=O)(=O)CC)c(N)cc1OC (stereo not given) | inactive
CCC1(c2ccccc2)C(=O)NCNC1=O | 4.69 µM (active)
O=C(C1CCCCC1)N1CC(=O)N2CCc3ccccc3C2C1 (stereo not given) | inactive
COc1cc2nc(N3CCN(C(=O)c4ccco4)CC3)nc(N)c2cc1OC | 9.35 µM (active)
CCOC(=O)C(C)(C)Oc1ccc(Cl)cc1 | inactive
O=C1c2c(O)ccc(O)c2C(=O)c2c(NCCNCCO)ccc(NCCNCCO)c21 | 1.87 µM (active)
CC(C)NCC(O)COc1ccc(CCOCC2CC2)cc1 (stereo not given) | inactive
CN(C)CCOC(c1ccccc1)c1ccccc1 | 23.5 µM (active)
CC1(CN2CCC(n3c(=O)[nH]c4ccccc43)CC2)OCc2ccccc2-n2cccc21 (stereo not given) | inactive
CCOC(=O)c1ncn2c1CN(C)C(=O)c1cc(F)ccc1-2 | inactive
O=c1c(-c2ccc(O)cc2)coc2cc(O)cc(O)c12 | inactive
CN1C2CCC1CC(OC(=O)C(CO)c1ccccc1)C2 (stereo not given) | inactive
COc1ccccc1N1CCN(CC(O)COc2cccc3ccccc23)CC1 (stereo not given) | 5.26 µM (active)

Structure (SMILES) | Potency
OCCN1CCN(CCCN2c3ccccc3Sc3ccc(C(F)(F)F)cc32)CC1 | 26.4 µM (active)
Cn1cnc2c1c(=O)[nH]c(=O)n2C | 16.6 µM (active)
CC#C[C@]1(O)CC[C@H]2[C@@H]3CCC4=CC(=O)CCC4=C3[C@@H](c3ccc(N(C)C)cc3)C[C@@]21C | 1.18 µM (active)
Clc1ccc2nsnc2c1NC1=NCCN1 | inactive
Cn1c(=O)c2[nH]cnc2n(C)c1=O | inactive
Cc1cc(C(C)(C)C)cc(C)c1CC1=NCCN1 | inactive
Cn1c(=O)c2c(ncn2C)n(C)c1=O | inactive
CN(C)CCCN1c2ccccc2CCc2ccc(Cl)cc21 | 4.69 µM (active)
CN1CCN(CCCN2c3ccccc3Sc3ccc(Cl)cc32)CC1 | 23.5 µM (active)
CS(=O)(=O)CCNCc1ccc(-c2ccc3ncnc(Nc4ccc(OCc5cccc(F)c5)c(Cl)c4)c3c2)o1 | 1.18 µM (active)
Cc1ccccc1N1C(=O)c2cc(S(N)(=O)=O)c(Cl)cc2NC1C (stereo not given) | inactive
NC(=O)NO | 0.187 µM (active)
COc1cc2nc(N(C)CCCNC(=O)C3CCCO3)nc(N)c2cc1OC (stereo not given) | inactive
Cc1cn([C@H]2C[C@H](N=[N+]=[N-])[C@@H](CO)O2)c(=O)[nH]c1=O | 26.4 µM (active)
NCCCCCC(=O)O | inactive
CCCNCC(O)COc1ccccc1C(=O)CCc1ccccc1 (stereo not given) | inactive
COc1nc(C)nc(Cl)c1NC1=NCCN1 | inactive
CN1CCN2c3ccccc3Cc3ccccc3C2C1 (stereo not given) | 20.9 µM (active)
CNCCCC12CCC(c3ccccc31)c1ccccc12 | 20.9 µM (active)
CN(CCOc1ccc(NS(C)(=O)=O)cc1)CCc1ccc(NS(C)(=O)=O)cc1 | inactive
